# Records with an inconclusive call do not appear. Where a call stands in place of a potency, no number is given. The source made the active and inactive calls. Unless noted, calls come from the whole dose curve; as a rule, active = well fitted curve in the direction sought with a large enough effect; inconclusive = small, poorly fitted or top-dose-only effect, or another doubt; inactive = no such curve, though single readings can be large; an effect the other way counts as inactive or inconclusive.
# How the values were obtained:
# [1] = NCATS anti-infectives library activity on HEK293 viability as a counter-qHTS vs the C. elegans viability qHTS (AID 1745854); conditions: HEK293 viability counter-screen; series mostly up to 41.8 µM;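 note: HEK293 cells exposed to compounds for 24 hr before the viability read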
# Summary of the method: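 Counter-screen for cytotoxicity: HEK293, 24 hr, 37C, compounds up to 41.7 uM final (a dilution series, 1:5). Readout CellTiter-Glo luminescence, 10 min RT. Digitonin control, 83.3 uM final.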
# [2] = NCATS anti-infectives library activity on the primary C. elegans qHTS viability assay (AID 1745855; calls by dose curve; note: potency is the fitted concentration of half-maximal effect); conditions: C. elegans worm area imaging, day 7
# Summary of the method: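 GFP read-out by 488 nm laser cytometry at day 0, 3 and 7, gated on object perimeter, area and peak intensity, scored viability of PE254-GFP-FLuc worms exposed to compound in S medium with bacterial capsules at 21 °C.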
# [3] = target: Glutathione peroxidase 1 (Homo sapiens) (UniProt P07203); test: Primary qHTS Assay for Inhibitors of Recombinant Selenoprotein Glutathione Peroxidase 1 (GPX1) (AID 1845191); conditions: recombinant GPX1, GR-coupled NADPH fluorescence, 15 min; series mostly up to 48.8 µM; note: nearly all actives have a fitted effect of over 65% in size
# Sequence of Glutathione peroxidase 1 (Homo sapiens) (P07203 whole entry, looked up): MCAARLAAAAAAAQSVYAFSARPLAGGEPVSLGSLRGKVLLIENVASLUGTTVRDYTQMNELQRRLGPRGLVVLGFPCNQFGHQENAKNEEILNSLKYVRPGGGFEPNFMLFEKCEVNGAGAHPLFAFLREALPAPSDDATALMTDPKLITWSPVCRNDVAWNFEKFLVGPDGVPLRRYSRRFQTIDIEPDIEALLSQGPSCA
# Summary of the method: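 GPX1 10 nM, GR 100 nM, GSH 1 mM, NADPH 0.5 mM, CHP 0.5 mM (final). 30-min cpd preincubation, RT. Ex340/Em450 read t=0, t=15 min.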
# [4] = Quantitative High-Throughput drug screen in 47 multiple myeloma cell lines against the NCATS MIPE library collection: FR4_PLB cell viability assay (AID 1918924; note: nearly all actives have a fitted effect of over 35% in size; note: potency is the fitted concentration of half-maximal effect); conditions: FR4_PLB myeloma cells viability, CellTiter-Glo ATP, 48 h; series mostly up to 45.8 µM
# Summary of the method: (§1)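 qHTS of the MIPE 4.0 collection: 500 myeloma cells/well, 48 h drug exposure at 37C in 5% CO2, then CellTiter-Glo for 5 min at room temperature before luminescence reading.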
# [5] = Quantitative High-Throughput drug screen in 47 multiple myeloma cell lines against the NCATS MIPE library collection: Delta47_JCRB cell viability assay (AID 1918925; note: nearly all actives have a fitted effect of over 45% in size; note: potency is the fitted concentration of half-maximal effect); conditions: Delta47 myeloma viability, CellTiter-Glo ATP, 48 h; series mostly up to 45.8 µM
# Summary of the method: (§2)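 Approved and investigational drugs from MIPE 4.0 were added by pin tool to 500 cells per well. After 48 hours at 37C, ATP-based CellTiter-Glo luminescence indicated remaining viability.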
# [6] = Quantitative High-Throughput drug screen in 47 multiple myeloma cell lines against the NCATS MIPE library collection: AMO1_DSMZ cell viability assay (AID 1918927; note: nearly all actives have a fitted effect of over 30% in size; note: potency is the fitted concentration of half-maximal effect); conditions: AMO1 myeloma cells viability, CellTiter-Glo ATP luminescence, 48 h; series mostly up to 45.8 µM
# Summary of the method: as §2
# [7] = Quantitative High-Throughput drug screen in 47 multiple myeloma cell lines against the NCATS MIPE library collection: ARD_JJKsccE7 cell viability assay (AID 1918929; note: potency is the fitted concentration of half-maximal effect); conditions: ARD myeloma cell line viability, CellTiter-Glo, 48 h; series mostly up to 45.8 µM
# Summary of the method: as §2
# [8] = Quantitative High-Throughput drug screen in 47 multiple myeloma cell lines against the NCATS MIPE library collection: Karpas620_DSMZ cell viability assay (AID 1918959); conditions: Karpas620 myeloma viability, CellTiter-Glo ATP luminescence, 48 h; series mostly up to 45.8 µM; note: nearly all actives have a fitted effect of over 30% in size; note: potency is the fitted concentration of half-maximal effect
# Summary of the method: as §1
# [9] = target: Catechol O-methyltransferase (Homo sapiens) (UniProt P21964); test: Confirmatory Screen for Target Class Profiling of Small Molecule Inhibitors of Methyltransferases (AID 1745852; calls by dose curve); conditions: MTase-Glo luminescence, SAH detection, recombinant enzyme; measured here: COMT max response; stronger effect = lower value
# Sequence of Catechol O-methyltransferase (Homo sapiens) (P21964 whole entry, looked up): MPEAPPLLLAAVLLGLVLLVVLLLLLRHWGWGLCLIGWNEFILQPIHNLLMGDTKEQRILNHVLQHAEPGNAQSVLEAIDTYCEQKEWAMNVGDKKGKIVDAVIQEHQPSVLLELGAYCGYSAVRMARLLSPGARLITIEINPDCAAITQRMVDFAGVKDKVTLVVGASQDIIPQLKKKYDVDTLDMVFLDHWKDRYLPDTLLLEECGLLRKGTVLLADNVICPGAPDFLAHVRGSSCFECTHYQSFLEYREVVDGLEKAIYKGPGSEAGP
# [10] = target: Guanidinoacetate N-methyltransferase (Homo sapiens) (UniProt Q14353); test: as above; conditions: MTase-Glo luminescence, SAH detection, recombinant enzyme; activity change, negative = inhibition: at 57.3 µM (top of the series)
# [11] = target: Nicotinamide N-methyltransferase (Homo sapiens) (UniProt P40261); test: as above; conditions: MTase-Glo luminescence, SAH detection, recombinant enzyme; measured here: NNMT max response; stronger effect = lower value
# Sequence of Nicotinamide N-methyltransferase (Homo sapiens) (P40261 whole entry, looked up): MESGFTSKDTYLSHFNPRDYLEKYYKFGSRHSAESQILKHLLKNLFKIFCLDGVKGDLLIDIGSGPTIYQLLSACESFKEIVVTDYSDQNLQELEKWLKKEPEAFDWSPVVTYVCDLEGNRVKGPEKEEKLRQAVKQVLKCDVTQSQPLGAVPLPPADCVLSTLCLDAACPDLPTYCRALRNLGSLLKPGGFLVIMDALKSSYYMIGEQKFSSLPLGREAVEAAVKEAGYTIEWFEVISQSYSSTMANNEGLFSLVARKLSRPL
# [12] = target: Phenylethanolamine N-methyltransferase (Homo sapiens) (UniProt P11086); test: as above; conditions: MTase-Glo luminescence, SAH detection, recombinant enzyme; measured here: PNMT max response; stronger effect = lower value
# Sequence of Phenylethanolamine N-methyltransferase (Homo sapiens) (P11086 whole entry, looked up): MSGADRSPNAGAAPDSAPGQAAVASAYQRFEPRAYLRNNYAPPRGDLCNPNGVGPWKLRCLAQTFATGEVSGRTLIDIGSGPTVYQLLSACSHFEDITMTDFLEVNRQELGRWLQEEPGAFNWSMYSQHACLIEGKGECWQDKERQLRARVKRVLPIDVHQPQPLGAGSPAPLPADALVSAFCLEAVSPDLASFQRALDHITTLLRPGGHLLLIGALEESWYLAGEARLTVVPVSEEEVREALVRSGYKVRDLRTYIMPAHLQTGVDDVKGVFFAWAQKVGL
# [13] = target: Metallo-beta-lactamase type 2 (Klebsiella pneumoniae) (UniProt C7C422); test: qHTS to identify inhibitors of the New Delhi Metallo-beta-lactamase (NDM): assay validation screen against the NCATS LOPAC Collection (AID 1794843); conditions: NDM-1 enzyme, nitrocefin hydrolysis, absorbance 485 nm; series mostly up to 38.4 µM;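 note: nitrocefin turnover by NDM-1 measured as 485 nm absorbance at plateau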
# Sequence of Metallo-beta-lactamase type 2 (Klebsiella pneumoniae) (C7C422 whole entry, looked up): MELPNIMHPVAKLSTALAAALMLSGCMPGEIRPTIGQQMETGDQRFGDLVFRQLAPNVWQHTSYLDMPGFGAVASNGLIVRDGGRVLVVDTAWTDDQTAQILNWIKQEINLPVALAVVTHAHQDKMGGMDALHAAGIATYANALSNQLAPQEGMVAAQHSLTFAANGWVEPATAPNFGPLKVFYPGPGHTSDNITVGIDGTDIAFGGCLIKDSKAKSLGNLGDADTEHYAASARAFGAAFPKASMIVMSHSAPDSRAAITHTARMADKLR
# Summary of the method: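 Enzyme 2 nM final, 50 mM HEPES pH 7.0, 1 uM ZnSO4, 0.01% Tween20; cpds in DMSO, preincub w/ enzyme; + nitrocefin (50 uM stock); A485 at plateau; no-enzyme column as blank.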
# [14] = target: Phospholipid hydroperoxide glutathione peroxidase GPX4 (Homo sapiens) (UniProt P36969); test: Primary qHTS Assay for Inhibitors of Recombinant Selenoprotein Glutathione Peroxidase 4 (GPX4) (AID 1845192); conditions: recombinant GPX4, GR-coupled NADPH fluorescence, 15 min; series mostly up to 50 µM; note: nearly all actives have a fitted effect of over 65% in size
# Sequence of Phospholipid hydroperoxide glutathione peroxidase GPX4 (Homo sapiens) (P36969 whole entry, looked up): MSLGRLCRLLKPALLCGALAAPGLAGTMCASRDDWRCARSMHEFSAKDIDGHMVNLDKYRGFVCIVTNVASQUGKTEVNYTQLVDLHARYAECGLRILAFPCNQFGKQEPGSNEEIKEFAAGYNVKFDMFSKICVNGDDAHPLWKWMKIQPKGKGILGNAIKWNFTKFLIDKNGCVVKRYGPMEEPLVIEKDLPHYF
# Summary of the method: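 qHTS, GR-coupled: GPX4 200 nM + cpd 30 min RT → GSH 1 mM, NADPH 0.5 mM, GR 100 nM → CHP 0.5 mM start; fluor 340/450 at t0 and t15 min; no-enzyme wells as control.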
# [15] = target: Luciferin 4-monooxygenase (Photinus pyralis) (UniProt P08659); test: Primary firefly luciferase (FLuc) qHTS assay for identification of artifact compounds. (AID 1845220); conditions: purified firefly luciferase, luminescence, 5 min; series mostly up to 54.1 µM; note: nearly all actives have a fitted effect of over 60% in size
# Summary of the method: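 qHTS, 15 min compound preincubation with substrate (10 uM luciferin, 10 uM ATP) at RT, then 10 nM FLuc; 5 min; luminescence; % inhibition vs no-enzyme/DMSO controls, 4-parameter Hill fit.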
# [16] = Primary fluorescence-based thiol-reactive (MSTI) qHTS assay for identification of artifact compounds. (AID 1845221); conditions: MSTI thiol-reactivity probe, 1 h; series mostly up to 53.8 µM;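 note: thiol-reactive compounds lower the probe fluorescence signal; nearly all actives have a fitted effect of over 65% in size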
# Summary of the method: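 Probe: MSTI 4 uM, PBS pH 7.4, 2% DMSO. Incubation 1 h, RT, light-protected. Readout fluorescence 525/598 nm.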
# [17] = Primary redox qHTS assay for identification of artifact compounds. (AID 1845223); conditions: Amplex Red/HRP redox cycling with DTT, fluorescence; series mostly up to 53.8 µM
# Summary of the method: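 Redox-cycling detection via DTT (250 uM final) oxidation coupled to Amplex Red (25 uM)/HRP (250 mU/mL) in HBSS. 15 min preincubation plus 30 min after DTT, room temperature. Ex/Em 525/598 nm; 4-parameter Hill fit against DMSO and 10 uM DA3003.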
# [18] = Quantitative High-Throughput drug screen in 47 multiple myeloma cell lines against the NCATS MIPE library collection: EJM_DSMZ cell viability assay (AID 1918926; note: nearly all actives have a fitted effect of over 30% in size); conditions: EJM myeloma cell viability, CellTiter-Glo ATP, 48 h; series mostly up to 45.8 µM
# Summary of the method: as §2
# [19] = Quantitative High-Throughput drug screen in 47 multiple myeloma cell lines against the NCATS MIPE library collection: ARP1_JJKsccF8 cell viability assay (AID 1918928; note: nearly all actives have a fitted effect of over 40% in size); conditions: ARP1 myeloma cells viability, CellTiter-Glo ATP, 48 h; series mostly up to 45.8 µM
# Summary of the method: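 500 cells/well; MIPE 4.0 library pinned in; 48 h, 37 °C, 5% CO2; CellTiter-Glo ATP luminescence. Controls: DMSO = 100% viability, medium only = 0%.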
smiles,measurement,setting,value
CCCCCC[C@H]1C(=O)O[C@H](C)[C@H](NC(=O)c2cccc(NC=O)c2O)C(=O)O[C@@H](C)[C@@H]1OC(=O)CC(C)C,Potency,[1],inactive
same,Potency,[2],7270 nM (active)
same,Potency,[3],inactive
same,Potency,[4],66.2 nM (active)
same,Potency,[5],52.6 nM (active)
same,Potency,[6],235 nM (active)
same,Potency,[7],372 nM (active)
same,Potency,[8],935 nM (active)
NC1CCc2cc(O)c(O)cc2C1 (centres undefined),activity,[9],149%
same,"activity change, negative = inhibition",[10],0.293%
same,activity,[11],-14.5%
same,activity,[12],-22.8%
same,outcome,[13],inactive
same,Potency,[3],inactive
same,Potency,[14],inactive
CNCCc1c[nH]c2ccc(O)cc12,activity,[9],2.02%
same,"activity change, negative = inhibition",[10],1.54%
same,activity,[11],-11.4%
same,activity,[12],0.784%
same,Potency,[3],inactive
same,Potency,[14],inactive
CCCCc1ccc(C(=O)O)nc1,outcome,[13],inactive
same,Potency,[3],inactive
same,Potency,[14],inactive
Cc1nccc2c1[nH]c1ccccc12,outcome,[13],inactive
same,Potency,[3],inactive
C[N+](C)(C)CC(=O)O,outcome,[13],inactive
same,Potency,[3],inactive
same,Potency,[14],inactive
NC(CCP(=O)(O)O)C(=O)O (centres undefined),outcome,[13],inactive
same,Potency,[3],inactive
same,Potency,[14],inactive
C[C@@H](N)Cc1cnc[nH]1,activity,[9],-4.66%
same,"activity change, negative = inhibition",[10],-1.84%
same,activity,[11],-6.87%
same,activity,[12],-2.06%
same,outcome,[13],inactive
same,Potency,[3],inactive
same,Potency,[14],inactive
CCCN1CCO[C@@H]2c3cc(O)ccc3OC[C@H]21,outcome,[13],inactive
same,Potency,[3],inactive
same,Potency,[14],inactive
O=C1C=CC[C@@H]2[C@H]3CCCN4CCC[C@@H](CN12)[C@@H]34,Potency,[1],inactive
same,Potency,[3],inactive
same,Potency,[14],inactive
same,outcome,[15],inactive
same,Potency,[16],inactive
same,outcome,[17],inactive
same,Potency,[4],11800 nM (active)
same,Potency,[18],inactive
same,Potency,[19],inactive
same,Potency,[8],inactive
CC(Cc1ccc(O)cc1)NCC(O)c1cc(O)cc(O)c1 (centres undefined),outcome,[13],inactive
same,Potency,[3],inactive
same,Potency,[14],inactive
O=C(Oc1ccc([N+](=O)[O-])cc1)N1CCC(C(O)(c2ccc3c(c2)OCO3)c2ccc3c(c2)OCO3)CC1,Potency,[1],inactive
same,Potency,[3],inactive
same,Potency,[14],inactive
same,outcome,[15],inactive
same,Potency,[16],inactive
same,outcome,[17],inactive
same,Potency,[4],inactive
same,Potency,[18],inactive
same,Potency,[19],inactive
NC1CC1c1ccccc1 (centres undefined),activity,[9],4.07%
same,"activity change, negative = inhibition",[10],2.15%
same,activity,[11],-6.32%
same,activity,[12],-14.4%
same,outcome,[13],inactive
same,Potency,[3],inactive
same,Potency,[14],inactive
same,Potency,[4],inactive
same,Potency,[5],inactive
same,Potency,[18],inactive
same,Potency,[6],inactive
same,Potency,[19],inactive
same,Potency,[7],inactive
same,Potency,[8],inactive
C[C@@H]1O[C@H](C[N+](C)(C)C)C[C@H]1O,outcome,[13],inactive
same,Potency,[3],inactive
same,Potency,[14],inactive
CN[C@@H]1C[C@@H](c2ccc(Cl)c(Cl)c2)c2ccccc21,outcome,[13],inactive
same,Potency,[3],inactive
same,Potency,[14],inactive

# Source: PubChem BioAssay (NCATS)
